This is an account of results in PubChem BioAssay AID1259240 (Keith Lab, Institute of Cancer Science, University of …, 2017).

SMILES strings stand for the structures. Active and inactive are the calls of the source. Rule as the data show it: active = fold change mostly below about -2 (no sharp cut-off); inactive = mostly above about -1.8.

The assay can be described thus: TERT promoter activity modulators, primary screen, cell-based, luciferase reporter, human (AID 1259240). To be noted: A2780 TERT promoter luciferase reporter, 16 h; at 20 µM, fold versus average of vehicle-only wells.
Take `C=CCNC(=O)CSc1nc(-c2cccs2)cc(C(F)(F)F)n1`: the fold change is -1.55 (inactive).

In the case of `Cc1cc(C)c(C#N)c(SCC(=O)Nc2nc(-c3ccccc3)ns2)n1`, the fold change is -1.27 (inactive).

`COc1ccc(/C=c2\sc3nc(-c4cc(OC)c(OC)c(OC)c4)nn3c2=O)c(OC)c1`: the fold change was -1.26 (inactive).

Turning to `CC(C)Cc1nnc(NC(=O)CSc2ncn[nH]2)s1`, the fold change was -1.25 (inactive).

In the case of `Cc1cc(NC(=O)CSCc2nc(-c3cccc(F)c3)oc2C)no1`, the fold change is 1.06 (inactive).

Regarding `Cc1ccc2oc(-c3ccccc3C(=O)O)cc(=O)c2c1`, the fold change was 1.62 (inactive).

With `c1cc2nncn2nc1NCCCN1CCOCC1`, the fold change is -1.08 (inactive).

As to `CC(C)CCSc1nc(-c2ccc([N+](=O)[O-])cc2)nc2c1c(=O)n(C)c(=O)n2C`, the fold change is 1.2 (inactive).

Consider `CC1CCN(S(=O)(=O)c2ccc3c(c2)N(CC(=O)NCCN2CCCC2)C(=O)CO3)CC1`, for which the fold change was -1.01 (inactive).

`Cc1cc(C)cc(NC(=O)CC(C)CC2=NS(=O)(=O)c3ccccc3N2)c1` (centres undefined): the fold change is -1.03 (inactive).

In the case of `CCOC(=O)c1c(C)n(C)c2ccc(OCC(O)Cn3nc(C)cc3C)cc12` (centres undefined), the fold change was -2.1 (active).

Take `OC(c1ccccc1)c1nn(CN2CCOCC2)c(=S)n1-c1ccccc1` (centres undefined): the fold change is -3.71 (active).

On to `O=C(CSc1nc(-c2ccco2)cc(C(F)(F)F)n1)N1CCOCC1`, for which the fold change is -2.11 (active).

Take `Cc1csc(NC(=O)C2CCCN(S(=O)(=O)c3c(C)[nH]c(=O)[nH]c3=O)C2)n1` (centres undefined): the fold change was -1.1 (inactive).

Take `CCOc1nc(-c2ccncc2)nc2ccccc12`: the fold change was -4.22 (active).

On to `Cc1ccc(NC(=O)CSc2nc3c(c(=O)[nH]2)CCC3)cc1F`, for which the call was inactive.

Regarding `O=C1CC(c2cc(Br)cs2)c2cc3c(cc2N1)OCO3` (centres undefined), the fold change was 1.13 (inactive).

In the case of `CCOC(=O)C1CCCN(c2c(OCC)c(=O)c2=O)C1` (centres undefined), the fold change is 1.23 (inactive).

Consider `O=C(Cn1ncc2c3ccccc3n(Cc3cccc(Cl)c3)c2c1=O)NCc1cccnc1`, for which the fold change is -1.25 (inactive).

For `CCCCCn1c(=O)[nH]c2c(c1=O)CCC2`, the fold change is -1.18 (inactive).

With `CCOC(=O)C(C)Sc1nnc(-c2c[nH]c3ccccc23)n1CC` (centres undefined), the result was inactive.

Regarding `Cc1c(NC(=O)c2cc(C3CC3)on2)c(=O)n(-c2ccccc2)n1C`, the fold change was -1.33 (inactive).

Consider `O=C1SC(Nc2ccccc2F)C(=O)N1c1ccccc1` (centres undefined), for which the fold change was 1.65 (inactive).

Turning to `CC1CCC(NC(=O)C(=O)Nc2ccc3nc4n(c(=O)c3c2)CCCCC4)CC1` (centres undefined), the fold change was 1 (inactive).
